# Sampled rows, rich in hits. Any-hit rate of the full collection: about 2.6%.
# Gli-Sufu block – Gli-Sufu pathway antagonism. Sufu-KO-LIGHT fibroblasts, Gli luciferase reporter luminescence. inhibition, % at 5 µM. 340,000 compounds, 0.74% hits. AID 588413;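 active = inhibition above about 55%, limit read from the data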
# Jurkat NFkB inh – lowers PMA/ionomycin-induced NF-kB signal in Jurkat cells | PMA/ionomycin-induced NF-kB luciferase reporter, luminescence | inhibition, % at 4 µM | 330,000 compounds, 0.53% hits | AID 435003; in the data active = inhibition above about 50%
# H9c2 TAG inh – inhibitors of triacylglycerol accumulation; H9c2 cells, Nile Red lipid (TAG) fluorescence; cells loaded with 200 µM oleic acid; inhibition, % at 12.5 µM; 230,000 compounds, 0.66% hits; AID 651582;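 active = pattern-corrected inhibition of lipid staining of at least 50% with the nuclear-stain viability signal not falling by more than 50%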
# 697 NFkB inh – lowers PMA/ionomycin-induced NF-kB signal in 697 B cells | 697 B-cell NF-kB luciferase reporter, 16 h | inhibition, % at 4 µM | 330,000 compounds, 0.33% hits | AID 435022; in the data active = inhibition above about 35%
# NR2F2 inh – inhibitors of human COUP-TFII (NR2F2); P24468; HEK293T NGFI-A luciferase reporter, luminescence; inhibition, % at 8.6 µM; 370,000 compounds, 0.7% hits; AID 686940;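 active = inhibition above a per-plate cutoff, mean inhibition of test wells between control levels plus 3 SD, cut at about 38% in these data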;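 also: cells cotransfected with COUP-TFII expression vector driving the NGFI-A reporter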
# Target sequence (P24468 whole entry, looked up): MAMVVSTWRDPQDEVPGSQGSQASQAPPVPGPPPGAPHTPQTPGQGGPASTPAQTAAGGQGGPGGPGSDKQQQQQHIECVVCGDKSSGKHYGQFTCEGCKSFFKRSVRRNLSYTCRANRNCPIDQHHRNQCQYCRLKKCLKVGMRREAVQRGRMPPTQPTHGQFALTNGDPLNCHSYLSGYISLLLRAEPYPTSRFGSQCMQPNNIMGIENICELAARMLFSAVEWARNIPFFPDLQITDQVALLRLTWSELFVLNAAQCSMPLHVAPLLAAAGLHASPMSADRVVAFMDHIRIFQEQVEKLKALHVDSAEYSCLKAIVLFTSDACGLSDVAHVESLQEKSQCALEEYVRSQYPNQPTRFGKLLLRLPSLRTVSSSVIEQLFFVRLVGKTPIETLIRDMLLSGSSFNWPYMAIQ
# Cardio protect – modulators protecting cardiomyocytes from myocardial damage; H9c2 cardiomyocytes, H2O2 injury protection, ATPLite, 2 h; protection from H2O2 cell death, % at 20 µM; 360,000 compounds, 0.63% hits;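 active = compounds giving at least 50% protection of heart cells from peroxide-induced death in the single-dose screen, raw or plate-pattern-corrected value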
# Jurkat NFkB conf – lowers PMA/ionomycin-induced NF-kB signal in Jurkat cells. inhibition, % at 4 µM. shares compounds with Jurkat NFkB inh. 2,700 compounds, 27% hits. Jurkat NF-kB luciferase, 16 h;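 active = inhibition reaching about 45% at 4 µM in either replicate, limit read from the data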
# A number is an active result; 0 = inactive; - = no result given.
SMILES,Gli-Sufu block,Jurkat NFkB inh,H9c2 TAG inh,697 NFkB inh,NR2F2 inh,Cardio protect,Jurkat NFkB conf
C/C(N)=C(/C#N)C(=O)CSc1nnc(Nc2ccccc2C)s1,0,0,0,0,0,0,-
CCOC(=O)N1C/C(=C\c2ccccc2)C(=O)/C(=C/c2ccccc2)C1,0,-,-,-,0,0,-
O=C(C1=C[C@@H](c2coc3ccccc3c2=O)C[C@@H](OCc2ccc(CO)cc2)O1)N1CCN(Cc2ccc3c(c2)OCO3)CC1,0,0,0,0,0,0,-
O=C(NCc1ccc(Cl)cc1)c1cc([N+](=O)[O-])ccc1Cl,0,60,0,0,0,0,0
CCOC(=O)COc1ccc(S(=O)(=O)NCc2ccco2)cc1,0,0,-,0,0,0,-
Cn1c(/C=N/Nc2nc3ccccc3[nH]2)nc2ccccc21,0,0,-,0,0,0,0
COC(=O)c1cc(-c2cccc(OC(F)(F)F)c2)c(=O)n2c1CCC2,-,-,-,-,0,-,-
CC1(Cc2ccc(Cl)cc2)C(=O)Nc2ccc(-c3cccnc3)cc21 (stereo not drawn),-,-,0,-,0,0,-
O=C(COC(=O)C1CC1)Nc1ccc(N=Nc2ccccc2)cc1,0,0,-,0,0,0,0
Cc1ccc2cccc(NS(=O)(=O)c3ccccc3)c2n1,0,99,-,0,0,-,0
C=CCN1c2ccccc2Sc2cnccc21,-,-,0,-,0,0,-
Cc1ccc2nc(CSc3nc(C)cc(C)c3C#N)[nH]c2c1,0,0,-,0,0,0,0
O=C(O)c1cccc(N/N=C/c2sc(N3CCOCC3)nc2-c2ccccc2)c1,0,0,-,0,0,0,-
COc1ccc(/C=N/Nc2nc(C)cc(-c3ccccc3)n2)cc1OC,0,0,0,0,0,0,-
CCCCCCN1C=CC(=C2C(=O)c3ccccc3C2=O)C=C1,0,0,0,0,0,0,-
COC(=O)C1CN(Cc2ccc(OC)cc2)CCS(=O)(=O)N1Cc1ccc(C(F)(F)F)cc1 (stereo not drawn),-,-,-,-,0,-,-
Cc1c(C(=O)OCC2CCCO2)[nH]c2c1C(=O)CC(c1ccco1)C2 (stereo not drawn),0,55,56,0,-,0,0
Clc1ccccc1/C=N/NC1=Nc2cccc3cccc1c23,0,0,-,0,0,0,0
Cc1cc(C)cc(C(=O)N2CC(=O)Nc3ccccc32)c1,-,60,55,0,0,0,56
CN1CCN(c2ccc(-c3cccc(NC(=O)COc4ccc(Cl)cc4Cl)c3)nn2)CC1,0,0,0,0,0,0,0
COc1ccc(N2CCN(CCCNC(=O)Cc3ccc(C(F)(F)F)cc3)CC2)cc1,-,-,-,-,0,-,-
CCCn1c(=O)c(C(=O)Nc2cccc(C)c2)c(O)c2ccccc21,0,0,-,0,0,0,-
O=C(Nc1nc2cc3c(cc2s1)OCO3)c1ccco1,0,-,0,-,0,0,-
Cc1ccc([N+](=O)[O-])cc1N=Nc1c(C)[nH]n(C(N)=S)c1=O,0,0,-,0,0,0,-
CC(C)(C)c1ccc(/C=N/NC(=O)c2ccccn2)cc1,0,0,0,0,0,0,0
SMILES,Gli-Sufu block,Jurkat NFkB inh,H9c2 TAG inh,697 NFkB inh,NR2F2 inh,Cardio protect,Jurkat NFkB conf
Cc1ccccc1S(=O)(=O)Cc1ccc(C(=O)N2CC(C)CC(C)C2)o1 (stereo not drawn),0,0,0,0,0,0,-
O=C(Nc1cccc(S(=O)(=O)N2CCCC2)c1)c1ccc(Cl)nc1,0,63,0,0,0,0,0
CCOc1ccc(NC(=O)c2cc3c(C)nc4ccccc4c3o2)cc1,0,60,0,0,0,61,0
CC(C)N(Cc1ccccc1)S(=O)(=O)c1n[nH]c(C(C)(C)C)n1,-,-,-,-,0,-,-
CCc1ccc(CCNC(=O)OC2CC3CC2[C@H]2CCCCN2[C@H]3C)cc1 (stereo partly drawn),-,-,-,-,0,-,-
COc1ccc(NC(=O)c2cccc(NC(=O)c3ccccc3)c2)cc1,0,0,-,0,0,0,-
Cc1cc(C)c(S(=O)(=O)Nc2ccc3c4c(cccc24)CC3)c(C)c1,0,58,58,0,0,0,0
C[C@H]1[C@@H](NC(=O)C(c2ccccc2)c2ccccc2)CC[C@@]23CCCN2C(=O)CCC[C@@H]13,-,-,-,-,0,-,-
COc1ccc2nc(SCC(=O)NC3CCCC3)c(C)cc2c1,0,50,-,0,0,0,0
Cc1ccc(-n2c(SCC(=O)Nc3ccccc3-c3ccccc3)nnc2-c2ccccc2)cc1,-,-,-,-,0,-,-
COc1ccc2ccccc2c1C=NNC(=O)CN1CCN(Cc2ccccc2)CC1,-,-,-,-,0,-,-
